ChEMBL document CHEMBL4513216, “Probing the Open Global Health Chemical Diversity Library for Multistage-Active Starting Points for Next-Generation Antimalarials” (ACS Infect Dis, 2020)
The campaign covered roughly 68,000 compounds. About 2,700 (4%) showed an effect of 50% or more. Only a selection was taken, and strong results are over-represented in it overall.

What follows are compounds tested on Plasmodium berghei (assay: Screen against P. berghei liver stage (PbLuc), transformed with Luciferase, at 2uM). Settings: tested at 2 uM.
Format: functional, HepG2

**Q.** Which INHIBITION does the source give for `Cc1cc(NCCCC(F)(F)F)n2nc(C)cc2n1` here?
**A.** Its INHIBITION is -2.24%.

**Q.** `CC(NCC1CCN(CCO)CC1)c1ccc(C(F)(F)F)cc1` (stereo not given) was tested. Which INHIBITION did it give?
**A.** The INHIBITION was 55.39%.

**Q.** For `COCC(=O)NCCn1ccc2c(OC)cccc21`, which INHIBITION is on record?
**A.** Its INHIBITION is 50.32%.

**Q.** For `Cc1ccc(N2C[C@H]3CCN(Cc4ccncc4)C[C@H]3C2)nn1`, which INHIBITION is on record?
**A.** The INHIBITION was 16.63%.

**Q.** Which INHIBITION does the source give for `CN(C)C(=O)Cc1ccc(NC(=O)c2cn(C)nn2)cc1` here?
**A.** The INHIBITION was 29.87%.

**Q.** How did the INHIBITION turn out when `CCCc1n[nH]c(C2CN(C(=O)c3ccc[nH]3)CCO2)n1` (stereo not given) was run?
**A.** Its INHIBITION is -70.51%.

**Q.** How did the INHIBITION turn out when `Cc1ccc(CN2CC3(CCN(S(=O)(=O)c4ccccc4)C3)C2)o1` was run?
**A.** The INHIBITION was 31.5%.

**Q.** With `O=S1(=O)CCCN1Cc1coc(-c2ccc(C(F)(F)F)cc2)n1` as the compound, how does the INHIBITION read?
**A.** Its INHIBITION is 1.8%.

**Q.** Which INHIBITION does the source give for `CN1CCN(CC(NCc2ccc(F)cc2)c2ccccc2)CC1` (stereo not given) here?
**A.** Its INHIBITION is 58.29%.

**Q.** `CC(=O)N1CCN(C(=O)c2ccc3ccn(C)c3c2)CC1` was tested. Which INHIBITION did it give?
**A.** Its INHIBITION is -58.53%.

**Q.** For `O=C(COCc1nc(-c2ccncc2)no1)N1CCCCC1`, which INHIBITION is on record?
**A.** The INHIBITION was 27.89%.

**Q.** `COCCC1COC2(CCN(C(=O)Cc3ccccc3)CC2)C1` (stereo not given) was tested. Which INHIBITION did it give?
**A.** The INHIBITION was -19.07%.

**Q.** `COc1ccc(OCc2cc(C(=O)N3CCOCC3)n[nH]2)c(Cl)c1` was tested. Which INHIBITION did it give?
**A.** The INHIBITION was 15.05%.

**Q.** With `CC(=O)N1CCC2(CC1)CN(C(=O)c1cccc3[nH]ccc13)CCO2` as the compound, how does the INHIBITION read?
**A.** The INHIBITION was 37.41%.

**Q.** `O=C1[C@@H]2CC[C@@H](CN(c3ncnc4ccsc34)C2)N1CC1CC1` was tested. Which INHIBITION did it give?
**A.** Its INHIBITION is 62.51%.

**Q.** Which INHIBITION does the source give for `O=S(=O)(c1ccc(-c2nc3c([nH]2)CCNC3)cc1)N1CCCC1` here?
**A.** The INHIBITION was 52.3%.

**Q.** Which INHIBITION does the source give for `Cc1cc(N2CCN(Cc3ccsc3)C(CCO)C2)nc(N)n1` (stereo not given) here?
**A.** The INHIBITION was 34%.

**Q.** Which INHIBITION does the source give for `CCc1nnc2n1CCN(C(=O)c1cnc3c(cnn3C(C)C)c1)C2` here?
**A.** The INHIBITION was 24.05%.

**Q.** With `Cc1nc(CN2CCCN(C(=O)c3c(C)oc(C)c3C)CC2)cs1` as the compound, how does the INHIBITION read?
**A.** The INHIBITION was 59.54%.

**Q.** Which INHIBITION does the source give for `COc1ccc(C)cc1CN1CCN(Cc2nccn2C)C(C)C1` (stereo not given) here?
**A.** Its INHIBITION is 50.61%.

**Q.** For `CNC(=O)CN1CCOCC12CCN(Cc1ccncc1)CC2`, which INHIBITION is on record?
**A.** The INHIBITION was 34.47%.

**Q.** How did the INHIBITION turn out when `COCC(=O)N(CCC(=O)OC)CC1CCCO1` (stereo not given) was run?
**A.** The INHIBITION was 10.4%.

**Q.** Which INHIBITION does the source give for `CN1Cc2nc[nH]c2C[C@H]1C(=O)NC1CCCCC1` here?
**A.** The INHIBITION was 60.6%.

**Q.** Which INHIBITION does the source give for `O=C(c1cccc(O)c1)N1CCN(Cc2nnc(C3CCC3)o2)CC1` here?
**A.** Its INHIBITION is 1.41%.

**Q.** Which INHIBITION does the source give for `CCCC(=O)N1C[C@@H]2CCN(c3cnccn3)C[C@@H]2C1` here?
**A.** Its INHIBITION is 50.72%.

**Q.** For `NC(=O)Cn1c(SCc2noc(-c3ccsc3)n2)nnc1C1CC1`, which INHIBITION is on record?
**A.** The INHIBITION was -2.44%.

**Q.** Which INHIBITION does the source give for `COCCn1cncc1-c1nc2c([nH]1)CC(C)(C)CNC2=O` here?
**A.** Its INHIBITION is 8.54%.

**Q.** With `N#Cc1cccnc1N1CCN(C(=O)c2cccs2)CC1` as the compound, how does the INHIBITION read?
**A.** Its INHIBITION is 23.76%.

**Q.** For `COCc1cccc(NC(C(N)=O)c2ccc(Br)cc2)c1` (stereo not given), which INHIBITION is on record?
**A.** The INHIBITION was 0.53%.

**Q.** With `CC(C)NC(=O)NC(C)c1nc(-c2ccccc2)cs1` (stereo not given) as the compound, how does the INHIBITION read?
**A.** Its INHIBITION is -22.08%.

**Q.** For `Cc1nc(C)n(CC2CN(CCCc3ccccc3)CCO2)n1` (stereo not given), which INHIBITION is on record?
**A.** Its INHIBITION is 40.72%.

**Q.** With `COc1cc(Cl)ccc1CNC(=O)N(C)C(C)CS(C)(=O)=O` (stereo not given) as the compound, how does the INHIBITION read?
**A.** The INHIBITION was -22.82%.

**Q.** Which INHIBITION does the source give for `Cc1cccc(CN2C[C@@H]3CN(C4CCOCC4)C[C@@H]3C2=O)c1` here?
**A.** The INHIBITION was 6.22%.

**Q.** For `CN(Cc1cc2n(n1)CCCN(C(=O)N1CCCC1)C2)Cc1nccs1`, which INHIBITION is on record?
**A.** Its INHIBITION is -10.4%.

**Q.** For `CC(C)(C)CC(=O)NC[C@H]1OC[C@@H](NCc2ccccn2)[C@@H]1O`, which INHIBITION is on record?
**A.** The INHIBITION was 16.43%.

**Q.** How did the INHIBITION turn out when `Cc1nc(-c2ccccc2)n(CC(=O)NC(C)C2CC2)n1` (stereo not given) was run?
**A.** Its INHIBITION is 32.56%.

**Q.** Which INHIBITION does the source give for `CN(C)C(=O)CO[C@@H]1CC[C@H]2[C@H]1OCCN2c1ncc(F)cn1` here?
**A.** Its INHIBITION is 34.89%.

**Q.** `CCn1cc(NC(=O)NCc2ccc(CN3CCOCC3)cc2)cn1` was tested. Which INHIBITION did it give?
**A.** The INHIBITION was 17.39%.

**Q.** For `CSC1(CNC(=O)N(C)Cc2ccc(C)s2)CCOCC1`, which INHIBITION is on record?
**A.** Its INHIBITION is -18.99%.

**Q.** For `Cc1nc(CNC(=O)C(C)Oc2ccccc2F)no1` (stereo not given), which INHIBITION is on record?
**A.** The INHIBITION was -8.04%.

**Q.** How did the INHIBITION turn out when `O=C(O)c1csc(NCCc2ccccc2)n1` was run?
**A.** The INHIBITION was 55.05%.

**Q.** How did the INHIBITION turn out when `CNc1oc(-c2cc(S(=O)(=O)N3CCCCCC3)c(C)o2)nc1C#N` was run?
**A.** The INHIBITION was 5.96%.

**Q.** Which INHIBITION does the source give for `Cc1nn(C)c2c(=O)n(C)c(NCC3CCCO3)nc12` (stereo not given) here?
**A.** The INHIBITION was 37.45%.

**Q.** How did the INHIBITION turn out when `O=C(Nc1c(N2CCCC2)cccc1N1CCCC1)c1cnccn1` was run?
**A.** The INHIBITION was 19.33%.

**Q.** For `CC(c1ccncc1)n1cc2nc(N(C)C)[nH]cc-2c1=O` (stereo not given), which INHIBITION is on record?
**A.** Its INHIBITION is 20.82%.

**Q.** For `Cn1ccnc1CN1CCC(CNS(=O)(=O)c2cccnc2)C1` (stereo not given), which INHIBITION is on record?
**A.** Its INHIBITION is -43.75%.

**Q.** Which INHIBITION does the source give for `CC(=O)N1CCO[C@@H]2CN(C(=O)NCc3ccccc3)CC[C@@H]2C1` here?
**A.** Its INHIBITION is 11.79%.

**Q.** Which INHIBITION does the source give for `Cc1nc(C)n(CC2CCCN(Cc3noc(C)n3)C2)n1` (stereo not given) here?
**A.** The INHIBITION was 17.31%.

**Q.** How did the INHIBITION turn out when `COCCNC(=O)Cn1c(-c2ccco2)cc2cccnc21` was run?
**A.** The INHIBITION was 37.87%.

**Q.** With `CC(C)N(C)C(=O)CSCc1ccc(S(=O)(=O)N(C)C)o1` as the compound, how does the INHIBITION read?
**A.** Its INHIBITION is 30.34%.

**Q.** How did the INHIBITION turn out when `COCc1nc(C(=O)N2CCCCC2Cn2cc(C)cn2)cs1` (stereo not given) was run?
**A.** Its INHIBITION is 29.71%.

**Q.** Which INHIBITION does the source give for `Nc1ncc(-c2ccc(Cl)cc2)c(C2CCCNC2)n1` (stereo not given) here?
**A.** Its INHIBITION is 37.63%.

**Q.** With `CNC(=O)COC1COC2(CCN(c3ccc(C)nn3)CC2)C1` (stereo not given) as the compound, how does the INHIBITION read?
**A.** Its INHIBITION is -37.31%.

**Q.** For `CN(C)C(=O)CN1CC=C(c2cnn(Cc3ccccc3)c2)CC1`, which INHIBITION is on record?
**A.** The INHIBITION was 21.95%.

**Q.** Which INHIBITION does the source give for `COc1ccc(CC(=O)N2CCCC(c3nncn3C)C2)cc1` (stereo not given) here?
**A.** Its INHIBITION is 14.26%.

**Q.** Which INHIBITION does the source give for `O=C(c1ccco1)N1CCCC2(CCN(c3nncs3)C2)C1` (stereo not given) here?
**A.** Its INHIBITION is -56.25%.

**Q.** How did the INHIBITION turn out when `O=S(=O)(NC1CCCN(c2ncccn2)C1)N1CCCCCC1` (stereo not given) was run?
**A.** Its INHIBITION is -56.93%.

**Q.** How did the INHIBITION turn out when `CN1CCCN(c2ccc(F)cc2CNC(=O)c2ccsc2)CC1` was run?
**A.** Its INHIBITION is 31.05%.

**Q.** How did the INHIBITION turn out when `CS(=O)(=O)N1C[C@H]2CCCN(Cc3nccs3)[C@H]2C1` was run?
**A.** The INHIBITION was 14.65%.

**Q.** Which INHIBITION does the source give for `CN(C)C(=O)CN(C)C(=O)c1cnc(Cc2ccc(F)cc2)s1` here?
**A.** Its INHIBITION is 52.08%.

**Q.** Which INHIBITION does the source give for `Cn1nccc1-c1nc2c(cc1C(=O)O)CCN(CC1CC1)CC2` here?
**A.** Its INHIBITION is 52.66%.

**Q.** With `CC(=O)NCCc1ccc(S(=O)(=O)Nc2ccc(C)cc2F)s1` as the compound, how does the INHIBITION read?
**A.** The INHIBITION was 22.16%.

**Q.** For `O=C1CCN(C(=O)C2(c3ccc(F)cc3)CCCC2)CCN1`, which INHIBITION is on record?
**A.** The INHIBITION was 37.18%.

**Q.** Which INHIBITION does the source give for `O=C(c1ccc(O)nc1)N1CCc2ccc(O)cc2C1` here?
**A.** The INHIBITION was 55.39%.

**Q.** For `Cn1cc(CN2CC[C@@H]3[C@@H](CCC(=O)N3CCc3c[nH]cn3)C2)cn1`, which INHIBITION is on record?
**A.** Its INHIBITION is -21.16%.
